Results published in the supplement of paper PMC6555819.

Legend:
Test in all cases: PBM binding z-score (relative to random genomic background probes); higher = stronger binding; sequences stand for … in GC…GCGATTGACAGCGTAGAATGAAGG
[1] = tested on: RARg:RXRa (NR concentration 270 nM, RXRa partner concentration 90 nM)
In short: (§1)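 Regression normalization was applied to scanned fluorescence from custom Agilent 4×180K protein-binding microarrays. Before scanning, arrays were incubated 1 h with ligand-free nuclear receptor dimers, and binding was detected with antibodies against each partner (one per run). Binding z-scores use the random background probes as reference.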

[2] = tested on: RARg homodimer (NR concentration 270 nM)
In short: as §1

[3] = tested on: RXRa DBDmut IVT, anti-RXR (DBD mutation: RXRa K156A/R161A, NR concentration 90 nM)
In short: as §1

[4] = tested on: RXRa homodimer (NR concentration 180 nM)
In short: as §1

[5] = tested on: THRa:RXRa (NR concentration 90 nM, RXRa partner concentration 90 nM)
In short: as §1

[6] = tested on: THRa homodimer (NR concentration 90 nM)
In short: as §1

[7] = tested on: VDR homodimer (NR concentration 270 nM)
In short: as §1

| Sequence | PBM binding z-score [1] | PBM binding z-score [2] | PBM binding z-score [3] | PBM binding z-score [4] | PBM binding z-score [5] | PBM binding z-score [6] | PBM binding z-score [7] |
| --- | --- | --- | --- | --- | --- | --- | --- |
| TTGCCTAGGTCATTGGGCCAGTATAGTACGCATC | 3.73 | 4.22 | 1.9 | 2.8 | 2.89 | 1.05 | 1.14 |
| CGAACGAGGTCATCCAGGACAGTGAATACATTGA | 6.67 | 6.52 | 4.86 | 7.28 | – | 3.83 | 6.44 |
| ATATGTAGGTTACCTGGGGTCATTCAGACTAGGC | 4.46 | 3.44 | 1.99 | 5.78 | – | 3.39 | 5.34 |
| CCTACGGGGCCACGAAAGGTCATTGATTCAGTGA | 5.49 | 5.3 | 0.662 | 5.74 | 4.64 | 0.878 | 2.64 |
| CGAACGAGGTCATTGACAGGACAGTGAATAGTAA | 7.11 | 6.33 | 4.84 | 7.11 | 4.06 | 2.45 | 5.66 |
| GCTTACAGGTCAAAGGTTATAGCATGAATAGAAT | 7.18 | 5.44 | 2.31 | 9.21 | 4.11 | 0.393 | 1.47 |
| GGAACGAGGTCAAGTTGATAGCAGAGTTTGATGG | 6.84 | 7.08 | 4.6 | 7.65 | 4.27 | 2.78 | 5.11 |
| CGTCCAAGGTCATATGAGGTCAGTGAAGACAGAT | 6.88 | 7.55 | 4.62 | 7.07 | – | 4.58 | 6.28 |
| CCTACTGGGTCACGAAAGGTCATTGATTCAGTGA | 6.96 | 6.81 | 1.69 | 7.05 | – | 1.82 | 2.59 |
| ACTTACGGCTCAACGAGGTTATAGCACGCGTATA | 0.411 | 0.49 | 0.343 | 0.9 | 1.33 | 0.562 | 0.756 |
| GGAACGAGGGCATTCGAGTTCATAGCATGGCGAT | 2.51 | 2.58 | 3.99 | 2.5 | – | -0.00454 | 8.72 |
| AGCGAAAGGTCGAGGTGAGTATAGAGAAAGGGAA | 4.32 | 4.24 | 0.946 | 4.46 | 2.89 | 0.747 | 0.467 |
| GCATATAGGTAATACAAGGTCAAAGTCCGATTGT | 3.39 | 2.81 | 1.43 | 3.97 | – | 3.05 | 2.68 |
| CCTTACGGGTCACTCCAGGTCATAGCATCGGAGT | 5.28 | 5.41 | 1.08 | 5.06 | – | 3.03 | 2.49 |
| GATACAGGGTCAAGGTCAGAGTACGCGTATTGAT | 6.26 | 6.78 | 2.78 | 6.63 | 4.45 | 3.55 | 4.39 |
| CTATGTAGGTTAGGGGGGTCATTCAGTTTGAAAG | 5.7 | 4.91 | 3.23 | 5.83 | 4.21 | 3.25 | 6.97 |
| CAAACTAGTTCAAGAGGTCAAAGTCCGCTTCCCG | 6.53 | 5.81 | 3.18 | 7.43 | 3.77 | 1.92 | 4.98 |
| CGTCAAAGTTCAACTAAGGTTACGTAAAGCACGC | 6.64 | 7.26 | 4.73 | 6.03 | – | 2.2 | 4.89 |
| AGAATGAGGTTACCAAAGGTCAGGGAAACGCTTG | 6.29 | 5.66 | 1.72 | 7.02 | – | 2.11 | 1.92 |
| GGAACGAGGTCAAAGTTGATAGCATCTGTCGACG | 6.64 | 6.56 | 4.67 | – | 4.12 | 2.61 | 4.79 |
| CTACCAAGGTCAACAAGGTCGTTGATTACTATTC | 6.87 | 6.92 | 4.65 | 6.84 | – | 3.68 | 7.86 |
| CGAACTAGGTCTAAGGACAGTGAAAGGCGACGTA | -0.0449 | 0.382 | 0.0916 | 0.0481 | 2.65 | 1.96 | -0.112 |

| Sequence | PBM binding z-score [1] | PBM binding z-score [2] | PBM binding z-score [3] | PBM binding z-score [4] | PBM binding z-score [5] | PBM binding z-score [6] | PBM binding z-score [7] |
| --- | --- | --- | --- | --- | --- | --- | --- |
| CGTCCAAGGTCATAGGAGGTCAATGAAGACAGAT | 6.94 | 7.28 | 3.99 | 7.15 | – | 3.89 | 4.97 |
| CAAACGAGGTCACGAAAGGTCAAAGTCGAATGAC | – | 9.89 | 4.62 | – | 5.28 | 4.41 | 6.31 |
| GCTGCGAGGTCAACTGATGGTCAGCTAAAGCTCG | – | 7.44 | 4.3 | 7.17 | 4.33 | 2.9 | 3.42 |
| CCTTACGGGTCACGAGGTCATAGCACGACGAGCG | – | 6.74 | 3.05 | – | 4.58 | 3.43 | 4.83 |
| TATACAGGGTCAAAGGCCAAAGTACGAATGTCGA | 6.22 | 5.3 | 3 | – | 3.76 | 0.785 | 3.3 |
| CGTCCGAGGTCAAGGTCAGTGAAAGAGACTCGAA | – | 7.79 | 4.19 | – | 4.37 | 3.97 | 4.69 |
| ATATGTAGGTTAAAGGTCATTCAGGTTGGTTCGC | 6.81 | 5.37 | 2.47 | – | 4.31 | 1.97 | 5.11 |
| TCTAGTTGGTCAAAGGTCACGCACTCGAAATGCG | – | 7.23 | 1.92 | 8.9 | 4.31 | 2.52 | 3.12 |
| CAAAATAGGTCACGAAAGGTCAAAGTCGAATGAC | – | 8.76 | 2.5 | 8.89 | 5.07 | 1.51 | 3.8 |
| CCGACGGGGGCAAAGGTTACCATACTCAGTACGA | 6.4 | 4.09 | 3.13 | – | 3.88 | 1.02 | 2.92 |
| CTATGTAGGTTAAGGGAGTCATTCAGTTTGAAAG | – | 0.44 | 0.0971 | 0.802 | 0.572 | -0.282 | 0.283 |
| TGTCAAAGTTCAAAGGTGACGTAAGTATCCACAC | 6.99 | 6.27 | 4.5 | – | 3.76 | -0.183 | 4.97 |
| CCAACTAGGTCAAAGGACAGTGAAAGGCGACGTA | – | 4.53 | 1.91 | 3.05 | 2.4 | 0.765 | 0.866 |
| GCTGCTAGTTCAACTGATGGTCAGCTAAAGCTCG | 1.93 | 1.07 | 1.97 | – | 0.297 | -0.498 | 0.327 |
| CAAACTAGGTCAAAAGGTCAAAGTCCGCTTCCCG | – | 8.65 | 2.66 | – | 4.48 | 1.87 | 3.77 |
| CGAACGAGGTCACCAGGACAGTGAAGAGGTTGGA | 7.15 | 7.24 | 4.32 | – | 4.66 | 3.86 | 3.87 |
| CGTCCAAGGTCACAGAGGTCAGTGAATGCCGAGT | – | 8.03 | 3.92 | 7.67 | – | 3.95 | 6.67 |
| AGAACGAGGTCACGCTGAGTTGATAGCAGAGTAG | – | 7.61 | 4.36 | – | 4.37 | 3.59 | 5.15 |
| CAAACCAGGTCAAAGGTCAAAGTCGAGCCAACCA | 8.97 | 7.49 | 3.71 | – | 5.07 | 2.57 | 3.91 |
| CCTTAGGGGTCACGAGGTTATAGCACGACGAGCG | – | 8.18 | 4.14 | – | 4.53 | 1.8 | 4.55 |
| CGTCAAAGGTCAGAGAGGTCAGTGAATGCCGAGT | – | 9.03 | 3.48 | – | 4.37 | 1.6 | 5.19 |
| GATACGGGGTCAAGGCCAGAGTACGCGTATTGAT | 7.3 | 6.89 | 4.16 | – | 4.23 | 2.04 | 4.85 |

| Sequence | PBM binding z-score [1] | PBM binding z-score [2] | PBM binding z-score [3] | PBM binding z-score [4] | PBM binding z-score [5] | PBM binding z-score [6] | PBM binding z-score [7] |
| --- | --- | --- | --- | --- | --- | --- | --- |
| ATCGAAAGGTCATGAGGTGAGTATACAGAAAGGC | – | 8.01 | 3.11 | – | 4.37 | 1.95 | 2.68 |
| CGTCAAAGTTCAACTAAGGTCACGTAAAGCACGC | – | 8.89 | 4.75 | 7.65 | – | 5.58 | 6.52 |
| CCGAGAAGGTTACGAGGGGGCATTCAGTGCGAAT | – | 3.13 | 1.65 | 3.45 | 4.4 | 0.555 | 3.67 |
| CAAAATAGGTCACAGAGGTCAAAGTCCGTGCGTA | – | 8.18 | 3.08 | 8.46 | 4.74 | 2.2 | 6.13 |
| TAGCCGAGGTCATTCAGGGGCCAGTATAGAAAGC | – | 6 | 4.38 | 6.55 | 4.56 | 2.38 | 5.34 |
| CCTTAGGGGTCACTGACAGGTTATAGCATTTGGA | – | 7.67 | 4.43 | – | 4.27 | 0.822 | 3.55 |
| TAGCCTAGGTCATTCAGGGGCAAGTATAGAAAGC | – | 4.44 | 2.38 | 3.47 | – | 0.948 | 2.65 |
| CCTCGGAGGTCAACAGGAGGTCAGAGCTGCCAGA | – | 7.73 | 3.36 | 7.54 | 4.73 | 1.81 | 3.37 |
| ATATGTAGGTCAAGGGTCATTCAGGTTGGTTCGC | 7.22 | 6.02 | 2.84 | – | 4.58 | 2.22 | 4.28 |
| CCTGCTAGGTCAAAGGTCAGCTAAAGCAGCTCGC | – | 7.57 | 2.83 | – | 4.6 | 1.41 | 1.75 |
| CAAAATAGGTCACCGGAAGGTCAAAGTCCGCATG | – | 8.46 | 2.03 | – | 4.65 | 1.82 | 3.41 |
| TAGCCTAGTTCATGCGGGCCAGTATAGTGTCGGC | – | 0.586 | 1.71 | 0.0808 | – | -0.684 | 1.56 |
| AATACGGGGTCACTAGGCCAGAGTAGGTACGAAT | 7.06 | 6.82 | 4.12 | – | 4.25 | 2.25 | 4.82 |
| CGTCCAAGGTCATAGGGGGTCAGTGAAGACAGAT | – | 7.83 | 4.45 | 7.31 | 5.24 | 4.24 | 4.75 |
| CGTCAAAGGTCAACTAAGGTAACGTAAAGCACGC | – | 9.23 | 3.52 | – | 5.48 | 2.46 | 2.23 |
| ACTTACGGGTCAACGAGGTCATAGCACGCGTATA | 7.14 | 6.95 | 3.65 | – | – | 3.64 | 7.5 |
| CCTTAAGGGTCACGAGGTTATAGCACGACGAGCG | – | 7.23 | 3.17 | – | 4.24 | 1.24 | 2.91 |
| ATCGAAAGGTCAACGAGGTGAGTATACACCGTTT | – | 8.92 | 3.23 | – | 4.42 | 1.96 | 3.29 |
| GCTTAAGGGTCAAAGGTTATAGCATGAATAGAAT | – | 7.11 | 3.54 | 9.83 | 4.14 | -0.296 | 2.8 |
| CAAACAAGGTCACGAAAGGTCAAAGTCGAATGAC | – | 9.5 | 4.12 | – | 5.17 | 3.65 | 5.74 |
| CGTCCAAGGTCAAAGGTCAATGAAGAGATGACGG | – | 8.5 | 3.93 | – | – | 2.5 | 3.6 |
